The results in this text go back to PubChem BioAssay AID1508601 (ICCB-Longwood Screening Facility, Harvard Medical School, 2020).

SMILES strings stand for the structures. Where “and” joins values, the source holds several entries; their conditions need not be identical. Equal entries are not always repeated. Screen size: about 5,700 compounds; about 85 (1%) were called active. No stated cut-off is given here; in the data, active means p53-positive nuclei above about 36% (passing the limit was not always enough); inactive means the rest. The list comes from a sample in which actives are over-represented; it also holds similar structures and randomly drawn compounds. The source holds several records for some structures; these can differ, active in one and inactive in another.

A short description of assay [1]: nuclear p53 accumulation, HPV+ cells – imaging, p53-positive nuclei imaging, 24 h, 48 h (AID 1508601). The following applies: 24/48 h.
In assay [2] the target is Cellular tumor antigen p53 (Homo sapiens) (UniProt P04637). Described as above. As to conditions: 24/48 h, stronger effect = higher value.
Cellular tumor antigen p53 (Homo sapiens), sequence (P04637 whole entry, looked up): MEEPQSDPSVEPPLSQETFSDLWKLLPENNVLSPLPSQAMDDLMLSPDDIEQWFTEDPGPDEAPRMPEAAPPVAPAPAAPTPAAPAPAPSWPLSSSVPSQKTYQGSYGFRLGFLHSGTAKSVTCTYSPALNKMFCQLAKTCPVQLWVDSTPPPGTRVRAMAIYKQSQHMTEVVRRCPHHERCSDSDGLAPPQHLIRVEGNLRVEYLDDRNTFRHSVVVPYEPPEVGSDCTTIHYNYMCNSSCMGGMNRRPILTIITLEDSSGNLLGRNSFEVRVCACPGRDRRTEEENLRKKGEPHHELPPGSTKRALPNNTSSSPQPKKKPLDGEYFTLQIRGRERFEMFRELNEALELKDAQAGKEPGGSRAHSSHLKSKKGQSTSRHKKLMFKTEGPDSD
Where [3] appears, read: measured here: cell number at 24 h, Library stock concentration: 80 uM.
[4] abbreviates: measured here: cell number at 24 h, Library stock concentration: 400 uM.
Where [5] appears, read: measured here: cell number at 24 h, Library stock concentration: 2 mM.
Where [6] appears, read: measured here: cell number at 24 h, Library stock concentration: 10 mM.
The mark [7] stands for this setting: measured here: cell number at 48 h, Library stock concentration: 80 uM.
Where [8] appears, read: measured here: cell number at 48 h, Library stock concentration: 400 uM.
[9] abbreviates: measured here: cell number at 48 h, Library stock concentration: 2 mM.
The mark [10] stands for this setting: measured here: cell number at 48 h, Library stock concentration: 10 mM.
[11] abbreviates: Library stock concentration: 80 uM.
Setting [12] is: Library stock concentration: 400 uM.
Setting [13] is: Library stock concentration: 2 mM.
The mark [14] stands for this setting: Library stock concentration: 10 mM.
Where [15] appears, read: measured here: p53 positive nuclei at 24 h, Library stock concentration: 80 uM.
Setting [16] is: measured here: p53 positive nuclei at 24 h, Library stock concentration: 400 uM.
Where [17] appears, read: measured here: p53 positive nuclei at 24 h, Library stock concentration: 2 mM.
Setting [18] is: measured here: p53 positive nuclei at 24 h, Library stock concentration: 10 mM.
Setting [19] is: measured here: cell number at 24 h, concentration not given here.
The mark [20] stands for this setting: measured here: cell number at 48 h, concentration not given here.
Setting [21] is: measured here: p53 positive nuclei at 24 h, concentration not given here.

Consider `CS(=O)(=O)c1cccc(CNc2nc(Nc3ccc4c(c3)CCC(=O)N4)ncc2C(F)(F)F)c1`, for which the nuclei count, normalised turned out to be 112% in assay [1] (setting [3]); 104% in assay [1] (setting [4]); 111% in assay [1] (setting [5]); 70.4% in assay [1] (measured here: cell number at 24 h, Library stock concentration: 3.33 mM); 48.4% in assay [1] (setting [6]); 115% in assay [1] (setting [7]). Moreover, the nuclei count, normalised worked out at 109% in assay [1] (setting [8]); 115% in assay [1] (setting [9]); 76.2% in assay [1] (measured here: cell number at 48 h, Library stock concentration: 3.33 mM); 28.9% in assay [1] (setting [10]). Also, the p53-positive nuclei, normalised is 0.032% (inactive) in assay [2] (setting [11]); -0.135% (inactive) in assay [2] (setting [12]); 0.159% (inactive) in assay [2] (setting [13]); -0.301% (inactive) in assay [2] (Library stock concentration: 3.33 mM); 1.33% (inactive) in assay [2] (setting [14]); -0.0118% in assay [2] (setting [15]). Also, the p53-positive nuclei, normalised in assay [2] (setting [16]) is -0.00681%; in assay [2] (setting [17]) it was 0.177%; in assay [2] (measured here: p53 positive nuclei at 24 h, Library stock concentration: 3.33 mM), -0.516%; in assay [2] (setting [18]) it was 0.847%.
For `CN(c1ccccc1CNc1nc(Nc2ccc3c(c2)CC(=O)N3)ncc1C(F)(F)F)S(C)(=O)=O`, the nuclei count, normalised in assay [1] (setting [3]) is 112% and 102%; in assay [1] (setting [4]), 112% and 102%; in assay [1] (setting [5]) it was 83.1% and 86.6%; in assay [1] (setting [6]) it was 33.4% and 36.5%; in assay [1] (setting [7]), 116% and 109%; in assay [1] (setting [8]), 120% and 115%. In addition, the nuclei count, normalised in assay [1] (setting [9]) was 81.2% and 88.6%; in assay [1] (setting [10]), 22.6% and 25.6%. In addition, the p53-positive nuclei, normalised is -0.0383% (inactive) and 0.0654% (inactive) in assay [2] (setting [11]); 0.0612% (inactive) and 0.141% (inactive) in assay [2] (setting [12]); 1.2% (inactive) and 0.96% (inactive) in assay [2] (setting [13]); 55.4% (inactive) and 54.9% (active) in assay [2] (setting [14]); -0.06% and 0.248% in assay [2] (setting [15]); 0.0578% and 0.322% in assay [2] (setting [16]). Moreover, the p53-positive nuclei, normalised is 0.201% and 0.404% in assay [2] (setting [17]); 43.5% and 27.2% in assay [2] (setting [18]).
For `CNC(=O)c1ccc(Nc2ncc(C(F)(F)F)c(NCc3nccnc3N(C)S(C)(=O)=O)n2)cc1`, the nuclei count, normalised in assay [1] (measured here: cell number at 24 h, Library stock concentration: 46 uM) came out at 91.8%; in assay [1] (measured here: cell number at 24 h, Library stock concentration: 278 uM) it was 82%; in assay [1] (measured here: cell number at 24 h, Library stock concentration: 1.67 mM) it was 95.8%; in assay [1] (setting [6]), 47.5%; in assay [1] (measured here: cell number at 48 h, Library stock concentration: 46 uM), 91.6%; in assay [1] (measured here: cell number at 48 h, Library stock concentration: 278 uM), 86.7%. Besides, the nuclei count, normalised in assay [1] (measured here: cell number at 48 h, Library stock concentration: 1.67 mM) amounted to 108%; in assay [1] (setting [10]), 33.5%. Further, the p53-positive nuclei, normalised in assay [2] (Library stock concentration: 46 uM) was -0.225% (inactive); in assay [2] (Library stock concentration: 278 uM), -0.256% (inactive); in assay [2] (Library stock concentration: 1.67 mM), 0.138% (inactive); in assay [2] (setting [14]), 14.9% (inactive); in assay [2] (measured here: p53 positive nuclei at 24 h, Library stock concentration: 46 uM), -0.00777%; in assay [2] (measured here: p53 positive nuclei at 24 h, Library stock concentration: 278 uM) it was -0.0569%. Also, the p53-positive nuclei, normalised in assay [2] (measured here: p53 positive nuclei at 24 h, Library stock concentration: 1.67 mM) turned out to be 0.153%; in assay [2] (setting [18]), 8.89%.
Turning to `CCCCC/C=C/C=C1/C=CC(=O)[C@@H]1C/C=C\CCCC(=O)O`, the nuclei count, normalised in assay [1] (setting [19]) is 106%; in assay [1] (setting [20]), 102%. The p53-positive nuclei, normalised in assay [2] (concentration not given here) is 0.0559% (inactive); in assay [2] (setting [21]) it was 0.0826%.
On the same counts, the results for `O=C(O)CCC/C=C\C[C@@H]1[C@@H](/C=C/[C@@H](O)COc2ccccc2)[C@H](O)C[C@@H]1O` are 96%, 102%, -0.0602% (inactive) and -0.00687%.
The matching figures for `CC(=O)Nc1ccc(S(=O)(=O)Nc2ccc([N+](=O)[O-])cc2)cc1`: 87.2%, 92.6%, -0.0672% (inactive) and 0.0938%.
In the case of `COC(=O)C#Cc1ccc([N+](=O)[O-])cc1`, the nuclei count, normalised in assay [1] (measured here: cell number at 24 h, Library stock concentration: 500 nM) stood at 110%; in assay [1] (measured here: cell number at 24 h, Library stock concentration: 1.5 uM), 114%; in assay [1] (measured here: cell number at 24 h, Library stock concentration: 4.6 uM), 106%; in assay [1] (measured here: cell number at 24 h, Library stock concentration: 13.7 uM) it was 116%; in assay [1] (measured here: cell number at 24 h, Library stock concentration: 41 uM), 110%; in assay [1] (measured here: cell number at 24 h, Library stock concentration: 123 uM), 103%. For the same compound, the nuclei count, normalised came out at 118% in assay [1] (measured here: cell number at 24 h, Library stock concentration: 370 uM); 107% in assay [1] (measured here: cell number at 24 h, Library stock concentration: 1.111 mM); 74.6% in assay [1] (measured here: cell number at 24 h, Library stock concentration: 3.333 mM); 49.2% in assay [1] (setting [6]); 111% in assay [1] (measured here: cell number at 48 h, Library stock concentration: 500 nM); 112% in assay [1] (measured here: cell number at 48 h, Library stock concentration: 1.5 uM). Moreover, the nuclei count, normalised in assay [1] (measured here: cell number at 48 h, Library stock concentration: 4.6 uM) was 112%; in assay [1] (measured here: cell number at 48 h, Library stock concentration: 13.7 uM), 112%; in assay [1] (measured here: cell number at 48 h, Library stock concentration: 41 uM) it was 114%; in assay [1] (measured here: cell number at 48 h, Library stock concentration: 123 uM), 106%; in assay [1] (measured here: cell number at 48 h, Library stock concentration: 370 uM) it was 117%; in assay [1] (measured here: cell number at 48 h, Library stock concentration: 1.111 mM), 108%. Besides, the nuclei count, normalised in assay [1] (measured here: cell number at 48 h, Library stock concentration: 3.333 mM) came to 69.9%; in assay [1] (setting [10]), 32.5%. Also, the p53-positive nuclei, normalised in assay [2] (Library stock concentration: 500 nM) is -0.248% (inactive); in assay [2] (Library stock concentration: 1.5 uM), 0.113% (inactive); in assay [2] (Library stock concentration: 4.6 uM), -0.0386% (inactive); in assay [2] (Library stock concentration: 13.7 uM), 0.351% (inactive); in assay [2] (Library stock concentration: 41 uM) it was -0.0492% (inactive); in assay [2] (Library stock concentration: 123 uM) it was 0.00469% (inactive). The p53-positive nuclei, normalised in assay [2] (Library stock concentration: 370 uM) is 0.132% (inactive); in assay [2] (Library stock concentration: 1.111 mM), -0.122% (inactive); in assay [2] (Library stock concentration: 3.333 mM) it was 0.307% (inactive); in assay [2] (setting [14]) it was 69.2% (active); in assay [2] (measured here: p53 positive nuclei at 24 h, Library stock concentration: 500 nM), -0.0875%; in assay [2] (measured here: p53 positive nuclei at 24 h, Library stock concentration: 1.5 uM), -0.0262%. Moreover, the p53-positive nuclei, normalised in assay [2] (measured here: p53 positive nuclei at 24 h, Library stock concentration: 4.6 uM) was -0.0872%; in assay [2] (measured here: p53 positive nuclei at 24 h, Library stock concentration: 13.7 uM), 0.099%; in assay [2] (measured here: p53 positive nuclei at 24 h, Library stock concentration: 41 uM), 0.0546%; in assay [2] (measured here: p53 positive nuclei at 24 h, Library stock concentration: 123 uM), -0.148%; in assay [2] (measured here: p53 positive nuclei at 24 h, Library stock concentration: 370 uM) it was -0.0792%; in assay [2] (measured here: p53 positive nuclei at 24 h, Library stock concentration: 1.111 mM), -0.148%. For the same compound, the p53-positive nuclei, normalised in assay [2] (measured here: p53 positive nuclei at 24 h, Library stock concentration: 3.333 mM) stood at 0.591%; in assay [2] (setting [18]), 73.8%.
`O=C(N[C@@H](CO)[C@H](O)c1ccc([N+](=O)[O-])cc1)C(Cl)Cl`: the nuclei count, normalised came out at 109% in assay [1] (setting [19]) and 107% in assay [1] (setting [20]). For the same compound, the p53-positive nuclei, normalised in assay [2] (concentration not given here) is -0.175% (inactive); in assay [2] (setting [21]) it was -0.247%.
